For five compounds, Potency, outcome and max response results are on record in PubChem BioAssay (NCATS).

A short description of experiment [1]: Cell Viability - BJ (AID 421; calls by dose curve;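 further: potency means the concentration at half of the fitted maximal effect; cells exposed to compound for 40 hours at 37 °C before readout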). The note with it: BJ fibroblast viability, qHTS. Put shortly:
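Normal human BJ foreskin fibroblasts, 1500/well in complete medium, treated 40 hr at 37 °C. Cellular ATP by CellTiter-Glo luminescence; normalized to DMSO and 100 uM tamoxifen, AC50 from Hill fit.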

Experiment [2] in a line: Cellular Toxicity (caspase-3) N2a (AID 665).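 Further: compound exposure lasted 16 h at 37 °C before readout.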 The note with it: N2a cells, luminescence, normalized: DMSO 0%, 10 µM staurosporine 100%; series mostly up to 92.2 µM. In short, it runs like this: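 Caspase-3/7 activation, measured as increased luminescence from aminoluciferin release, is quantified in mouse N2a cells exposed to compounds for 16 h. Values are normalized to DMSO and 10 uM staurosporine, with AC50 derived by Hill modelling.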

The nature of experiment [3]: Cell Viability - LYMP1-002 - Assay at 24 hr (AID 993). The settings on record: LYMP1-002 lymphoblastoid cells viability; series mostly up to 92.2 µM. Put shortly:
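Acute toxicity is measured as concentration-dependent loss of cellular ATP in a human lymphoblastoid line (Coriell LYMP1-002) after 24 h treatment in complete medium. ATP is quantified by luciferase luminescence and AC50 derived by Hill modelling.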

The target of experiment [4] is Estrogen receptor (Homo sapiens) (UniProt P03372). The experiment is described as follows: qHTS assay for small molecule antagonists of estrogen receptor alpha signaling (AID 588513; active means well fitted curve in the direction sought with a large enough effect in the signal ratio, with a control signal flat, not every such curve was filed as active; the % refers to the signal ratio). The settings on record: ER-alpha-UAS-bla HEK293, beta-lactamase ratio, antagonist mode; series mostly up to 76.9 µM. In short, it runs like this:
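Fluorescence from CCF4 substrate after 2 h at room temperature gave reporter activity; cells had been exposed to compound and 0.5nM 17-beta-estradiol for 18 h at 37 C. Hill-equation fitting yielded IC50 and maximal response.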

For experiment [5], the target named is Tumor necrosis factor (Homo sapiens) (UniProt P01375). The experiment is described as follows: qHTS assay to identify small molecules that stimulate Tumor Necrosis Factor-alpha (TNF-alpha) secretion (AID 651757; active means well fitted curve in the direction sought with a large enough effect in the signal ratio; the % refers to the signal ratio). The settings on record: Human cells, HTRF 665/615 ratio; series mostly up to 92.2 µM. Put shortly:
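Human monocytic THP-1 cells are plated, treated with compound and held at 37 C for 17 hrs. Labeled anti-TNF-alpha antibody mixture is then added; after 3 hr at room temperature, TR-FRET signal reports secreted TNF-alpha.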

The target of experiment [6] is Estrogen receptor (Homo sapiens) (UniProt P03372). The experiment is described as follows: qHTS assay for small molecule agonists of estrogen receptor alpha signaling (AID 588514; calls by dose curve; further: nearly all actives have a fitted effect of over 70% in size). The settings on record: ER-alpha-UAS-bla HEK293, beta-lactamase ratio, 18 h; series mostly up to 76.8 µM. In short, it runs like this: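 Efficacy is expressed against 20 nM 17-beta-estradiol (100%) and DMSO basal (0%); EC50 from Hill equation. Assay: beta-lactamase reporter in ER-alpha-UAS-bla HEK 293 cells, 18 h compound incubation, CCF4 detection.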
Estrogen receptor (Homo sapiens), sequence (P03372 whole entry, looked up): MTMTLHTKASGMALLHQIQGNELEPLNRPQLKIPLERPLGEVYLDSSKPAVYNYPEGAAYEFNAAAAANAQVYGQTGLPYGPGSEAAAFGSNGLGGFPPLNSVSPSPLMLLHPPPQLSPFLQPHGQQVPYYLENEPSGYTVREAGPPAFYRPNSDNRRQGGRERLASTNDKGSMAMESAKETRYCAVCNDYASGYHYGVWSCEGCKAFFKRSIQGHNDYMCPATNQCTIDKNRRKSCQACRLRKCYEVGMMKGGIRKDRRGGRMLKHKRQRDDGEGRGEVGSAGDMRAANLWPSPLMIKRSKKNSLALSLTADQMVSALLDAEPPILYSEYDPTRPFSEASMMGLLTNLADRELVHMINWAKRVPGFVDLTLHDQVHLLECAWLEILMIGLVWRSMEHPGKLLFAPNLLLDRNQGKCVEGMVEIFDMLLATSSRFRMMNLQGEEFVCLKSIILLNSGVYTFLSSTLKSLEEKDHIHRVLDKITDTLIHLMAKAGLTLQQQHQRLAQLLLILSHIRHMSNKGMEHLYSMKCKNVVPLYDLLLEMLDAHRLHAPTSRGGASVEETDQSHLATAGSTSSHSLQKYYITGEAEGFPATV

The nature of experiment [7]: Cell Viability - MRC5 (AID 434; calls by dose curve;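 further: potency means the concentration at half of the fitted maximal effect; cells exposed to compound for 40 hours at 37 °C; potency reflects cytotoxicity seen as loss of intracellular ATP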). The settings on record: MRC5 lung fibroblast viability, qHTS. Put shortly:
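AC50 values come from Hill-equation fits of intracellular ATP loss, measured by CellTiter-Glo luminescence. Normal lung fibroblasts (MRC5) had 40 hr compound treatment at 37 C, normalized between DMSO and 100 uM tamoxifen.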
(qHTS replaces the single test concentration by a dilution series.)

Experiment [8] can be described thus: Cellular Toxicity (caspase-3) Hek293 (AID 664).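 Further: cells exposed to compound for 16 h at 37 °C before readout.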 The settings on record: HEK293 caspase-3 activation, DMSO = 0%, 100 µM tamoxifen = 100%; series mostly up to 92.2 µM. In short, it runs like this:
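qHTS, HEK293 (human embryonic kidney), 16 h cpd exposure in complete medium. Caspase-3/7 activation = luminescence increase; normalized to DMSO/100 uM tamoxifen; Hill-fit AC50.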

Experiment [9] in a line: MultiTox-Fluor Cytotoxicity Assay - LYMP1-002 - Dead Cells (AID 960).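 Further: cells exposed to compound for 16 h at 37 °C; nearly all actives have a fitted effect of over 60% in size.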 The note with it: LYMP1-002 lymphoblastoid cells, dead-cell protease fluorescence; series mostly up to 46.1 µM. In short, it runs like this:
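Cells were plated, rested 5 hr, then treated with compound dilution series for 16 hr at 37 C. After adding substrate reagent and 60 min at room temperature, dead-cell protease fluorescence gave concentration-response curves fitted by the Hill equation.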

Experiment [10] in a line: qHTS Counterscreen for compound interference against the NCATS DSHEA and TCM libraries (AID 1919978).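 Further: compounds preincubated with 1 µM D-luciferin or buffer before detection reagent.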 The note with it: firefly luciferase detection reagent interference, luminescence. Put shortly: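 Compounds, titrated from 19.5 nM to 39.8 uM final, were pinned onto 1 uM D-luciferin or plain 100 mM potassium phosphate. After 15 min at room temperature, luciferin detection reagent was added for 30 min before the luminescence read.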

Experiment [11] deals with DNA dC->dU-editing enzyme APOBEC-3G (Homo sapiens) (UniProt Q9HC16). The experiment is described as follows: qHTS for inhibitors of Vif-A3G interactions: Validation (AID 588379). The settings on record: Vif-A3G protein interaction assay; series mostly up to 46.1 µM. Put shortly:
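Yellow fluorescence (Ex 488, Em 500-530) of Vif-coexpressing HeLa A3G-eYFP cells, scanned by Acumen cytometer, reports blocked A3G degradation. Cells plated at 700/well overnight at 37 deg C before compound addition, then a further overnight compound incubation at 37 deg C.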

A number with no mark means an inactive call. Inconclusive results are not listed. Entries that show only a call come without a potency. Active and inactive are the calls of the source. Unless noted, the call rests on the fitted dose curve; in most records, active means well fitted curve in the direction sought with a large enough effect; inconclusive means small, poorly fitted or top-dose-only effect, or another doubt; inactive means no such curve, though single readings can be large; an effect the other way counts as inactive or inconclusive. Bounds are passed on as bounds.

Tumor necrosis factor (Homo sapiens), sequence (P01375 whole entry, looked up): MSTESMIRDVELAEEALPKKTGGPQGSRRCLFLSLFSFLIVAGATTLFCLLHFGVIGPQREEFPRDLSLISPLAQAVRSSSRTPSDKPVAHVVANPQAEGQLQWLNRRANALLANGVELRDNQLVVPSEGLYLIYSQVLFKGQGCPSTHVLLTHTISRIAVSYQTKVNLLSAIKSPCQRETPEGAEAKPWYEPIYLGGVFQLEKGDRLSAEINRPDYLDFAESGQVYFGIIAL
DNA dC->dU-editing enzyme APOBEC-3G (Homo sapiens), sequence (Q9HC16 whole entry, looked up): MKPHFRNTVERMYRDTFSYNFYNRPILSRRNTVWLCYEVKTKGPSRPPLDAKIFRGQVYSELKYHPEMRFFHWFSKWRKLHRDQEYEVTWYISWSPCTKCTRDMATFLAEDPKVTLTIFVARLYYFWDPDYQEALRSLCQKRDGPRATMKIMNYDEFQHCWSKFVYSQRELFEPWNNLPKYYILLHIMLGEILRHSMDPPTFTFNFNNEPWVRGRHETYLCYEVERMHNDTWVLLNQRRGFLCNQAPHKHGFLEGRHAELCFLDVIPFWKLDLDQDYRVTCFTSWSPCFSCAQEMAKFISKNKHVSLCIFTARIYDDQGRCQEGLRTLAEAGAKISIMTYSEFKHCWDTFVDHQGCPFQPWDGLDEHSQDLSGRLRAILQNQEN

`CC12CCC(CC1=O)C2(C)C` (stereo unspecified): the Potency in experiment [1] is above 92 µM. Besides, the outcome in experiment [2] and in experiment [5] was inactive. In addition, the Potency result in [3] and in experiment [4] was “inactive” in each case.

`CCCCCCCCOC(=O)c1cc(O)c(O)c(O)c1`: the Potency result in [6] is “inactive”.

Consider `O=C(/C=C/c1ccc(O)c(O)c1)O[C@@H](C(=O)O)[C@@H](OC(=O)/C=C/c1ccc(O)c(O)c1)C(=O)O`, for which the Potency in [7] is above 92 µM. For the same compound, the result in [8] was inactive. Moreover, the Potency entry in experiment [9] is “inactive”.

`O=C(/C=C/c1ccc(O)c(O)c1)O[C@H]1[C@H](O)C[C@](O)(C(=O)O)C[C@H]1OC(=O)/C=C/c1ccc(O)c(O)c1`: the max response in [10] is -1.54%.

Consider `O=c1ccc2cc3ccoc3cc2o1`, for which the compound was called inactive in experiment [11].
